Hit rate of the full screen: of about 2,100 compounds, about 770 (37%) were called active.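 Rule for the calls: active = by-eye trace score of 1 for enhancers or -1 for inhibitors, so actives lie on both sides (some results past the limit were not filed as active); inactive = score 0, or 3 fluorescent, or 4 baseline rise.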 The list shows a part of the results.
molecular target: G protein-activated inward rectifier potassium channel 2 (Homo sapiens) + G protein-activated inward rectifier potassium channel 1 (Homo sapiens) (UniProt P48051+P48549); assay: GIRK1/2 thallium flux modulators, retest, confirmation, cell-based, HEK293 rmGlu8/hGIRK1/2, FluoZin-2 (AID 623911); details: HEK293 rmGlu8/hGIRK1/2, thallium flux FluoZin-2; actives lie on both sides; glutamate co-added at its EC20 level
Sequence (P48051 whole entry, looked up): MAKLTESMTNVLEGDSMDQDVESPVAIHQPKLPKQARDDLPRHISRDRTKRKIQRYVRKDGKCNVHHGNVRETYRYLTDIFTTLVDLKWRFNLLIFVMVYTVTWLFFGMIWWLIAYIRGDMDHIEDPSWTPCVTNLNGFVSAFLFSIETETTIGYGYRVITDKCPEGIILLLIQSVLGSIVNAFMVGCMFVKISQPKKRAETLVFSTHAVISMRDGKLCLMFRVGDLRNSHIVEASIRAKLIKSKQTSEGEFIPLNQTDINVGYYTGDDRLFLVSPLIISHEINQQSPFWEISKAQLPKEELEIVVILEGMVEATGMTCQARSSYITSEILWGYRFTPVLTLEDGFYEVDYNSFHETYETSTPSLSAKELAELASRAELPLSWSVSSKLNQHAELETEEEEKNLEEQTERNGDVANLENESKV
Sequence (P48549 whole entry, looked up): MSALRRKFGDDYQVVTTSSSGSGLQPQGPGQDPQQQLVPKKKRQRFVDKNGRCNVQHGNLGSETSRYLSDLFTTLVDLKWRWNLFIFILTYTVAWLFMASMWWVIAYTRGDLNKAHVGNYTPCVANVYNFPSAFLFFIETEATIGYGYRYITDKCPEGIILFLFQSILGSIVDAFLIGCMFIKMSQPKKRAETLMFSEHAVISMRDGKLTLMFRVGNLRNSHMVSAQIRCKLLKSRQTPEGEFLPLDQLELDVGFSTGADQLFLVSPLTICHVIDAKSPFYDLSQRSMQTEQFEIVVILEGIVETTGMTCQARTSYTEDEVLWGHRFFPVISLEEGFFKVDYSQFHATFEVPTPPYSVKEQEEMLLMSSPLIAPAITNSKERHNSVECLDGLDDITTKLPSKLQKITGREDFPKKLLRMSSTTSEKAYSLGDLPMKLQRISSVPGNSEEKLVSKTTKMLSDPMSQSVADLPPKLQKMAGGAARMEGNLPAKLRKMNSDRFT

| SMILES | manual score |
| --- | --- |
| CCCn1c(SCc2nc3sc(C)c(C)c3c(=O)[nH]2)nc2ccccc2c1=O | 0 (inactive) |
| S=C(Nc1cccc(Br)c1)c1ccccc1 | 0 (inactive) |
| CCN(CC)C(=O)CSc1ncnc2sc(-c3ccccc3)cc12 | 0 (inactive) |
| O=C(NC(=S)Nc1cc(C(F)(F)F)ccc1Cl)c1ccccc1 | 0 (inactive) |
| CCCCn1c(O)c(N=Nc2ccccn2)c2ccccc21 | 0 (inactive) |
| COC(=O)c1ccc(C)c(NC(=O)CN2C(=O)c3ccccc3S2(=O)=O)c1 | 0 (inactive) |
| CCCn1c(=N)n(CC(O)COc2cccc(C)c2)c2ccccc21 (stereo not drawn) | -1 (active) |
| CCOC(=O)/C(=C/C=C1\Sc2ccccc2N1CC)C(C)=O | 3 (inactive) |
| CC(C)CCOP(=O)(c1ccc(N(C)C)cc1)C(O)c1ccccn1 (stereo not drawn) | 0 (inactive) |
| CCCCn1c(CN(Cc2ccccc2)Cc2ccccc2)nc2c1c(=O)n(C)c(=O)n2C | -1 (active) |
| CCOC(=O)c1c(NC(=O)CSc2nnc(Cc3csc(N)n3)n2C)sc(C)c1C | -1 (active) |
| CC(C)(C)C1CCc2c(C(=O)N/N=C/c3cccs3)csc2C1 (stereo not drawn) | 0 (inactive) |
| CCOc1ccccc1OCCCCCc1c(C)n[nH]c1C | 0 (inactive) |
| Cc1nc2ccc(NS(=O)(=O)c3ccc4c(c3)OCCO4)cc2s1 | 0 (inactive) |
| CC(C)CNC(=S)NC(=O)c1ccc(F)cc1 | 1 (active) |
| Cc1sc2nc(C(C)C)nc(SCC(=O)NCc3ccco3)c2c1C | 1 (active) |
| N#Cc1c(N2CCN(C(=O)c3ccccc3)CC2)nc(-c2ccccc2)c2c1CCCC2 | 0 (inactive) |

| SMILES | manual score |
| --- | --- |
| CCn1cc(C(=O)N2CC=C(c3ccccc3)CC2)c(=O)c2ccc(C)nc21 | 0 (inactive) |
| COc1ccc(N2CCN(c3nc4c(c(=O)n(C)c(=O)n4C)n3Cc3ccccc3)CC2)cc1 | -1 (active) |
| CC(c1ccc(Cl)cc1)n1c(-c2ccc3ccccc3n2)n[nH]c1=S (stereo not drawn) | 1 (active) |
| CCOC(=O)c1sc(NC(=S)NC(=O)c2ccco2)nc1C | 1 (active) |
| Cn1c(=O)c2c(nc3sccn32)n(C)c1=O | 0 (inactive) |
| CCNS(=O)(=O)c1cc(S(C)(=O)=O)ccc1Cl | 0 (inactive) |
| COc1cccc(NC(=O)CC2COc3ccccc3O2)c1 (stereo not drawn) | 1 (active) |
| Cc1ccc(C2CC2c2n[nH]c(=S)n2-c2ccc(C)cc2)cc1 (stereo not drawn) | 0 (inactive) |
| CSc1ccc(S(=O)(=O)NCc2ccccc2Cl)cc1 | 0 (inactive) |
| C=CCN(CC=C)S(=O)(=O)c1ccc(NC(=S)NC(=O)c2ccco2)cc1 | 0 (inactive) |
| O=C1NC(=S)S/C1=C\c1ccc(SCc2ccccc2)o1 | 0.5 (inactive) |
| CCOC(=O)c1c(C)[nH]c2c1cc(O)c1ccccc12 | 0 (inactive) |
| O=C(NNC(=O)c1sccc1-n1cccc1)c1ccc(Cl)cc1 | 1 (active) |
| Cc1cc(CC(C)C)n(-c2nc3ccccc3c(=O)n2OCC(N)=O)n1 | 0 (inactive) |
| CN(C)S(=O)(=O)N(CC(=O)Nc1ccc2ccccc2c1)c1ccccc1 | 1 (active) |
| Cc1cccc(C)c1NC(=O)C(NC(=O)c1ccccn1)c1ccc([N+](=O)[O-])cc1 (stereo not drawn) | 0 (inactive) |
